Z-score data for 36 molecules are collected here from PubChem BioAssay.

Structures are written as SMILES. Calls of active or inactive are those of the source.

Tested on in one assay: not listed separately
In words: S6 kinase pathway phospho-S6 level changes – cell-based, A549, cytoblot, luminescence, serum-stimulated, primary screen (AID 1158).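 Also: serum-stimulated A549 lung adenocarcinoma cells; signal is phosphorylated S6 detected by cytoblot immunostaining with HRP secondary.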 Conditions: 5 h, higher = more signal.
Molecule `CCN1C(=O)[C@H]2[C@H]3[C@H](O)[C@H](O)CC(=NOCC(C)C)[C@H]3CC[C@H]2C1=O` displayed a z-score of -0.812.
With `COC(OC)[C@@H](C)[C@H](OC)[C@@H](C)[C@H](OC)c1ccccc1`, the z-score was 1.67.
As to `COC(=O)[C@H](C)NC(=O)CCC1CC(OC(=O)NCc2ccc3c(c2)OCO3)CC2(CCCC(COC(=O)NCc3ccccc3)O2)O1` (some centres not stated), the z-score amounted to 0.307.
`CO[C@@H](C1CCCCC1)[C@@H](C)[C@H](OCc1cccc(Br)c1)[C@@H](C)CO` registered a z-score of -0.337.
In the case of `CC(C)CON=C1[C@H]2CCn3c(=O)n(C)c(=O)n3[C@H]2[C@H](O)[C@@H]2O[C@H]12`, the z-score was -0.445.
On the same count and under the same terms, for `C[C@]12CCC3c4ccc(OCC5CO5)cc4CCC3C1CC[C@@H]2O` (some centres not stated) the value was 0.25; for `CO[C@@H]1C=CCC(=O)N[C@@H](C)C(=O)OC[C@@H](OC)[C@H](C)C=CCC(=O)OC[C@H]1C`, 0.15; for `OC[C@H]1O[C@H](C#Cc2ccccc2)C=C[C@@H]1O`, -0.0359.
With `CC(C)[C@@H](OCc1ccccc1)[C@H](C)C=NO[C@H](C)c1cn([C@@H]2COC[C@H]2O)nn1`, the z-score was -0.995.
On the same count and under the same terms, with `CN1CCc2nc(-c3ccccc3)c(-c3ccccc3)cc2C1` the figure was -0.76; with `O=C1[C@H]2[C@H]3[C@H](O)[C@H](O)CC(=NOC[C@@H](O)COCc4ccco4)[C@@H]3CC[C@H]2C(=O)N1Cc1ccc2c(c1)OCO2`, 0.236; with `CCOC(=O)[C@H](CC(C)C)NC(=O)CCC1CC(OC(=O)NCc2ccc3c(c2)OCO3)CC2(CCCC(COC(=O)NCCc3ccccc3OC)O2)O1` (some centres not stated), -0.116.
In turn, `C[C@@H]1CC[C@H]2C(=O)OC(CN3C(=O)c4ccccc4C3=O)CN2[C@H]1c1ccc(Br)cc1` (some centres not stated) had a z-score of 0.134.
Consider `O=C1C=C[C@@H](O)[C@@H]2[C@@H]3C(=O)N(Cc4ccc5c(c4)OCO5)C(=O)[C@@H]3CC[C@@H]12`, for which the z-score stood at 0.182.
Take `COC(=O)[C@H](C)NC(=O)CCC1CC(OC(=O)NCc2cccc3ccccc23)CC2(CCCC(COC(=O)NCCCN3CCCC3=O)O2)O1` (some centres not stated): the z-score was -0.463.
For `CO[C@@H]1COC(=O)[C@H](COCc2ccccc2)NC(=O)CC=C[C@@H](C)[C@H](OC)COC(=O)[C@@H](C)NC(=O)CC=C[C@H]1C`, the z-score turned out to be 0.166.
The same measure, in the same setting: with `CON=C(C)CCN1CCCCc2nc(C)c(C)cc21` the figure was -0.834; with `C#CCCCON=C1[C@H]2CCn3c(=O)n(Cc4cc5c(cc4Cl)OCO5)c(=O)n3[C@H]2[C@H](O)[C@@H]2O[C@H]12`, -0.345.
Same read-out and setting: with `C[C@H]1CC[C@H]2C(=O)N[C@H](Cc3ccccc3)C(=O)N2[C@@H]1c1ccccc1` the figure was -0.0623; with `CC(CCN1CCc2nc(-c3ccccc3)c(-c3ccccc3)cc2C1)=NO[C@H](C)c1cn([C@H](CO)Cc2ccccc2)nn1`, -0.746.
Same read-out and setting: for `C#CCCCON=C1C[C@@H](O)[C@@H](O)[C@@H]2[C@@H]3C(=O)N(C[C@@H]4CCCO4)C(=O)[C@@H]3CC[C@@H]12` the value was -0.53; for `CCOC(=O)[C@H](CC(C)C)NC(=O)CCC1CC(OC(=O)NCc2ccc3c(c2)OCO3)CC2(CCCC(COC(=O)NCCOC)O2)O1` (some centres not stated), -0.421; for `COc1ccc(OC[C@@H](CO)OC)cc1`, -0.51.
Turning to `COC(=O)[C@@H]1CC[C@H](C)[C@@H](c2ccc(C)cc2)N1C(=O)c1ccc(C=NOC[C@@H](O)[C@H]2O[C@@H]3OC(C)(C)O[C@@H]3[C@H]2O)cc1`, the z-score was -0.924.
`CC(=O)OC[C@H]1O[C@H](CC=NO[C@@H](C)c2cn([C@H](CO)Cc3ccccc3)nn2)C=C[C@@H]1OC(C)=O` yielded a z-score of 0.703.
Consider `COC(=O)[C@H](C)NC(=O)CCC1CC(OC(=O)NCc2ccc3c(c2)OCO3)CC2(CCCC(COC(=O)NCCC(C)C)O2)O1` (some centres not stated), for which the z-score was 0.392.

In a further assay the target is NADPH oxidase 2 (Homo sapiens) (UniProt P04839). In words: compounds shifting NOX2 Amplex Red fluorescence – cell-based, HEK293-NOX2, PMA-stimulated, NOX inhibitor project, primary screen (AID 1159). Also: test concentration not given here. The settings on record: 45 min, higher = more signal, called active from +8 up or from −8 down.
NADPH oxidase 2 (Homo sapiens), sequence (P04839 whole entry, looked up): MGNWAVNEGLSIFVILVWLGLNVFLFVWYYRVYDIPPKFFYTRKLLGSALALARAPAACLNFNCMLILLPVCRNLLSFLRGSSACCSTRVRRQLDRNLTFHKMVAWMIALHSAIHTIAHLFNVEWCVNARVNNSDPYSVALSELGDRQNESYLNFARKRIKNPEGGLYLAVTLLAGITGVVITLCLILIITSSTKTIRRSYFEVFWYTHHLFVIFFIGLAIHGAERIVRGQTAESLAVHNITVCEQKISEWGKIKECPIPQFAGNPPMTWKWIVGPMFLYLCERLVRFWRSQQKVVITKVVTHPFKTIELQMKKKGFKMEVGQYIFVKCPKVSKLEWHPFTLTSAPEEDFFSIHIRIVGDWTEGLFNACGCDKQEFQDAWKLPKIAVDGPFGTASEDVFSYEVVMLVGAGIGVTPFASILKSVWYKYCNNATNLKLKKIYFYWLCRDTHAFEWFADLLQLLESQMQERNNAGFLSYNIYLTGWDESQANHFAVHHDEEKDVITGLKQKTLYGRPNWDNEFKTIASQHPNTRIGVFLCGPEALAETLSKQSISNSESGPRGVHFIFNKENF
For the molecule `CCOC(=O)CCN1C(=O)[C@H]2[C@H]3[C@H](O)[C@H](O)CC(=NOCC=C(C)CCC=C(C)C)[C@H]3CC[C@H]2C1=O`, the z-score is -4.23 (inactive).
Regarding `CCOC(=O)[C@H](Cc1ccccc1)NC(=O)CCC1CC(OC(=O)NCc2cccc3ccccc23)CC2(CCCC(COC(=O)NCCOc3ccccc3)O2)O1` (some centres not stated), the z-score was 0.0124 (inactive).
`CCOC(=O)[C@H](CC(C)C)NC(=O)CCC1CC(OC(=O)NCCc2ccc(F)cc2)CC2(CCCC(COC(=O)NCCCN3CCCC3=O)O2)O1` (some centres not stated): the z-score is 0.575 (inactive).
Regarding `CC(=O)OC[C@H]1O[C@H](CC=NOC(C)CN2CCCCc3nc(C)c(C)cc32)C=C[C@@H]1OC(C)=O` (some centres not stated), the z-score was -1.69 (inactive).
The same measure, in the same setting: for `C#CCCCON=C1[C@H]2CCn3c(=O)n([C@@H](CC)c4ccccc4)c(=O)n3[C@H]2[C@H](O)[C@@H]2O[C@H]12` the value was 1.29 (inactive).
In the case of `CO[C@H]1C[C@@H]2C[C@H](O)CC(CC(=O)O[C@@H](C=CCC(C)C)C[C@@H]3CC[C@H](C)[C@@H](C1)O3)O2`, the z-score was -1.17 (inactive).
Regarding `C=CC[C@@H]1C=C[C@H](ON=C[C@@H](NS(=O)(=O)c2ccc(C)cc2)[C@H](C)C=CCC(=O)OC)[C@@H](CO)O1`, the z-score was -0.0272 (inactive).
Turning to `CO[C@H]1COC(=O)CCC[C@H](C)[C@@H](OC)COC(=O)CC=C[C@@H]1C`, the z-score was -0.123 (inactive).
On to `O=C(NN=C1C[C@@H](O)[C@@H](O)[C@@H]2[C@@H]3C(=O)N(Cc4ccccc4)C(=O)[C@@H]3CC[C@H]12)OCc1ccccc1`, for which the z-score is 1.49 (inactive).
Still for that read-out and setting: with `CCOC(=O)[C@H](CC(C)C)NC(=O)CCC1CC(OC(=O)NCCc2ccc(F)cc2)CC2(CCCC(COC(=O)NCc3cccc4ccccc34)O2)O1` (some centres not stated) the figure was 0.135 (inactive); with `CCN1C(=O)[C@H]2[C@H]3[C@H](O)[C@H](O)CC(=NOCC(C)C)[C@H]3CC[C@H]2C1=O`, -5.92 (inactive); with `COC(OC)[C@@H](C)[C@H](OC)[C@@H](C)[C@H](OC)c1ccccc1`, 0.491 (inactive).
Same read-out and setting: with `COC(=O)[C@H](C)NC(=O)CCC1CC(OC(=O)NCc2ccc3c(c2)OCO3)CC2(CCCC(COC(=O)NCc3ccccc3)O2)O1` (some centres not stated) the figure was 0.154 (inactive); with `CO[C@@H](C1CCCCC1)[C@@H](C)[C@H](OCc1cccc(Br)c1)[C@@H](C)CO`, -0.787 (inactive); with `CC(C)CON=C1[C@H]2CCn3c(=O)n(C)c(=O)n3[C@H]2[C@H](O)[C@@H]2O[C@H]12`, -0.5 (inactive).
With `C[C@]12CCC3c4ccc(OCC5CO5)cc4CCC3C1CC[C@@H]2O` (some centres not stated), the z-score was 1.44 (inactive).
In the case of `CO[C@@H]1C=CCC(=O)N[C@@H](C)C(=O)OC[C@@H](OC)[C@H](C)C=CCC(=O)OC[C@H]1C`, the z-score was -0.27 (inactive).
With `OC[C@H]1O[C@H](C#Cc2ccccc2)C=C[C@@H]1O`, the z-score is -0.178 (inactive).
Take `CC(C)[C@@H](OCc1ccccc1)[C@H](C)C=NO[C@H](C)c1cn([C@@H]2COC[C@H]2O)nn1`: the z-score is 0.542 (inactive).
Turning to `CN1CCc2nc(-c3ccccc3)c(-c3ccccc3)cc2C1`, the z-score was -0.512 (inactive).
Turning to `O=C1[C@H]2[C@H]3[C@H](O)[C@H](O)CC(=NOC[C@@H](O)COCc4ccco4)[C@@H]3CC[C@H]2C(=O)N1Cc1ccc2c(c1)OCO2`, the z-score is -2.68 (inactive).
On to `CCOC(=O)[C@H](CC(C)C)NC(=O)CCC1CC(OC(=O)NCc2ccc3c(c2)OCO3)CC2(CCCC(COC(=O)NCCc3ccccc3OC)O2)O1` (some centres not stated), for which the z-score was 0.0807 (inactive).
Same read-out and setting: for `C[C@@H]1CC[C@H]2C(=O)OC(CN3C(=O)c4ccccc4C3=O)CN2[C@H]1c1ccc(Br)cc1` (some centres not stated) the value was 0.371 (inactive); for `O=C1C=C[C@@H](O)[C@@H]2[C@@H]3C(=O)N(Cc4ccc5c(c4)OCO5)C(=O)[C@@H]3CC[C@@H]12`, 1.41 (inactive).
Regarding `COC(=O)[C@H](C)NC(=O)CCC1CC(OC(=O)NCc2cccc3ccccc23)CC2(CCCC(COC(=O)NCCCN3CCCC3=O)O2)O1` (some centres not stated), the z-score was -0.383 (inactive).
For `CO[C@@H]1COC(=O)[C@H](COCc2ccccc2)NC(=O)CC=C[C@@H](C)[C@H](OC)COC(=O)[C@@H](C)NC(=O)CC=C[C@H]1C`, the z-score is -0.74 (inactive).
Consider `CON=C(C)CCN1CCCCc2nc(C)c(C)cc21`, for which the z-score was -0.0289 (inactive).
For the molecule `C#CCCCON=C1[C@H]2CCn3c(=O)n(Cc4cc5c(cc4Cl)OCO5)c(=O)n3[C@H]2[C@H](O)[C@@H]2O[C@H]12`, the z-score was -0.331 (inactive).
For `C[C@H]1CC[C@H]2C(=O)N[C@H](Cc3ccccc3)C(=O)N2[C@@H]1c1ccccc1`, the z-score was 0.727 (inactive).
Same read-out and setting: for `CC(CCN1CCc2nc(-c3ccccc3)c(-c3ccccc3)cc2C1)=NO[C@H](C)c1cn([C@H](CO)Cc2ccccc2)nn1` the value was -4.57 (inactive).
Regarding `C#CCCCON=C1C[C@@H](O)[C@@H](O)[C@@H]2[C@@H]3C(=O)N(C[C@@H]4CCCO4)C(=O)[C@@H]3CC[C@@H]12`, the z-score is -3.03 (inactive).
As for `CCOC(=O)[C@H](CC(C)C)NC(=O)CCC1CC(OC(=O)NCc2ccc3c(c2)OCO3)CC2(CCCC(COC(=O)NCCOC)O2)O1` (some centres not stated), the z-score is -0.288 (inactive).
Consider `COc1ccc(OC[C@@H](CO)OC)cc1`, for which the z-score is 0.712 (inactive).
As for `COC(=O)[C@@H]1CC[C@H](C)[C@@H](c2ccc(C)cc2)N1C(=O)c1ccc(C=NOC[C@@H](O)[C@H]2O[C@@H]3OC(C)(C)O[C@@H]3[C@H]2O)cc1`, the z-score is 0.659 (inactive).
Take `CC(=O)OC[C@H]1O[C@H](CC=NO[C@@H](C)c2cn([C@H](CO)Cc3ccccc3)nn2)C=C[C@@H]1OC(C)=O`: the z-score is -2.05 (inactive).
As to `COC(=O)[C@H](C)NC(=O)CCC1CC(OC(=O)NCc2ccc3c(c2)OCO3)CC2(CCCC(COC(=O)NCCC(C)C)O2)O1` (some centres not stated), the z-score is 0.738 (inactive).
